Laboratory results published in PubChem BioAssay AID624136 (Broad Institute, 2012).
The whole screen tested about 17,000 compounds, of which about 75 (0.4%) were called active.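 The calls were made as follows: active = compounds whose four printed spots each glow above background more than chance allows, each with a p-value under 7%; inactive = the rest.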 Only a selection was taken, and actives are over-represented in it overall.

tested on: mutant tumor protein p53 (GST-tagged), Homo sapiens; test: small molecules binding GST-tagged mutant p53 – biochemical, small molecule microarray, anti-GST fluorescence, primary screen (AID 624136)

outcome, inactive:
CC(C)NC(=O)Nc1ccc2c(c1)C(=O)N([C@@H](C)CO)C[C@H](C)[C@H](CN(C)C(=O)Nc1ccc(F)cc1)OCCCC[C@@H](C)O2
Cc1ccc(C(=O)C2C(=O)C(=O)N(Cc3cccnc3)C2c2ccc(Cl)c(Cl)c2)o1 (stereo not drawn)
C[C@@H]1CN([C@@H](C)CO)C(=O)Cc2cc(NC(=O)CCN3CCOCC3)ccc2O[C@@H]1CN(C)CC1CC1
C[C@H](CO)N1C[C@H](C)[C@@H](CN(C)C(=O)NC2CCCCC2)Oc2ccc(NC(=O)c3ccncc3)cc2CC1=O
C[C@@H]1CN([C@H](C)CO)C(=O)CCCn2cc(nn2)CO[C@@H]1CN(C)C(=O)c1ccc2ccn(C)c2c1
C[C@H](CO)N1C[C@H](C)[C@H](CN(C)C(=O)c2ccccc2)OCCCC[C@H](C)Oc2ccc(NS(C)(=O)=O)cc2C1=O
COc1ccc(NC(=O)Nc2ccc3c(c2)C(=O)N([C@H](C)CO)C[C@H](C)[C@@H](CN(C)S(=O)(=O)c2ccc(OC)cc2)OCCCC[C@H](C)O3)cc1
C[C@H](CO)N1C[C@H](C)[C@@H](CN(C)C)Oc2ccc(NS(=O)(=O)c3cccs3)cc2C1=O
Cc1ccc(C)c(S(=O)(=O)NC(C)C(=O)Nc2ccc(Br)cc2F)c1 (stereo not drawn)
C[C@H](CO)N1C[C@H](C)[C@@H](CN(C)C(=O)Nc2ccc3c(c2)OCO3)Oc2ccc(NC(=O)NC3CCCCC3)cc2CC1=O
COc1ccc(S(=O)(=O)N(C)C[C@@H]2Oc3ccc(NC(=O)CCC(F)(F)F)cc3C(=O)N([C@@H](C)CO)C[C@@H]2C)cc1
C[C@@H]1CCCCO[C@H](CN(C)S(=O)(=O)c2cccs2)[C@H](C)CN([C@@H](C)CO)C(=O)c2cc(NS(=O)(=O)c3cccs3)ccc2O1
COc1ccc(S(=O)(=O)Nc2ccc3c(c2)CC(=O)N([C@@H](C)CO)C[C@@H](C)[C@@H](CN(C)C)O3)cc1
O=C(OCC1OC(Oc2ccc(O)cc2COC(=O)C2(O)C(O)CCC(O)C2O)C(O)C(O)C1O)c1ccccc1 (stereo not drawn)
CCc1ccc2c(c1)c1nc3ccccc3nc1n2CC(=O)OC
C[C@@H]1CCCCO[C@H](CN(C)C(=O)c2ccccc2)[C@H](C)CN([C@@H](C)CO)C(=O)c2cc(NC(=O)Nc3ccc4c(c3)OCO4)ccc2O1
CC(=O)Nc1ccc(NC(=O)CN(c2ccccc2Br)S(C)(=O)=O)cc1
Cc1noc(C)c1S(=O)(=O)N(C)C[C@@H]1Oc2ccc(NC(=O)C3CC3)cc2CC(=O)N([C@@H](C)CO)C[C@@H]1C
Cc1noc(C)c1NC(=O)Nc1cccc2c1O[C@@H](CN(C)Cc1ccc(C(F)(F)F)cc1)[C@@H](C)CN([C@@H](C)CO)C2=O
C[C@H]1CN([C@@H](C)CO)C(=O)c2cc(NC(=O)Nc3ccccc3)ccc2O[C@@H]1CN(C)C(=O)Nc1ccccc1
CC(=O)N[C@@H](C(=O)O[C@H]1CCC(C)(C)[C@@H]2CCC3=C(COC3=O)[C@@]12C)C(C)C
COc1ccc(C)cc1NC(=O)CSc1nc(SC)ns1
C[C@H]1CN([C@@H](C)CO)C(=O)Cc2cc(NC(=O)NC3CCCCC3)ccc2O[C@H]1CN(C)S(=O)(=O)c1ccccc1
C[C@@H]1CN([C@H](C)CO)C(=O)c2cc(NS(=O)(=O)c3ccccc3)ccc2O[C@H]1CN(C)C(=O)Nc1ccc2c(c1)OCO2
C[C@@H]1CN([C@@H](C)CO)C(=O)c2cccc(NS(=O)(=O)c3ccc(F)cc3)c2O[C@H]1CN(C)C(=O)NC1CCCCC1
C[C@H](CO)N1C[C@H](C)[C@H](CN(C)S(=O)(=O)c2cn(C)cn2)Oc2c(NC(=O)c3ccncc3)cccc2C1=O
C[C@@H]1CCCCO[C@H](CN(C)Cc2ccncc2)[C@H](C)CN([C@H](C)CO)C(=O)c2cc(NC(=O)Nc3ccccc3)ccc2O1
N#Cc1c(-c2ccccc2)cc(-c2ccccc2)nc1SCC(=O)O
CNC[C@H]1Oc2ccc(NC(=O)Nc3ccc4c(c3)OCO4)cc2CC(=O)N([C@H](C)CO)C[C@H]1C
COc1ccc(NC(=O)Nc2cccc3c2O[C@@H](CN(C)Cc2ccncc2)[C@H](C)CN([C@H](C)CO)C3=O)cc1
Cc1noc(C)c1S(=O)(=O)N(C)C[C@H]1Oc2ccc(NC(=O)CCN3CCOCC3)cc2CC(=O)N([C@H](C)CO)C[C@H]1C
C[C@@H]1CN([C@@H](C)CO)C(=O)Cc2cc(NS(C)(=O)=O)ccc2O[C@H]1CN(C)C(=O)Nc1ccccc1
C[C@H](CO)N1C[C@H](C)[C@H](CN(C)Cc2ccccc2)OCCCC[C@H](C)Oc2ccc(NC(=O)CCC(F)(F)F)cc2C1=O
O=C(C1=C[C@H](c2ccc(C(F)(F)F)cc2)C[C@H](OCc2ccc(CO)cc2)O1)N1CCN(Cc2ccccc2)CC1
COc1ccc(CN(C)C[C@@H]2Oc3ccc(NC(=O)Nc4ccc(OC)cc4)cc3C(=O)N([C@H](C)CO)C[C@H]2C)cc1
CC(=O)O[C@H]1C[C@@H](OC(C)=O)C(C)(C)C2C[C@@H](O)[C@]3(C)C(CC[C@@]4(C)[C@H](c5ccoc5)OC(=O)C5OC543)[C@]21C (stereo partly drawn)
Cc1ccc(-c2cc(C(F)(F)F)n3nc(C(=O)NCCN4CCOCC4)c(Cl)c3n2)cc1
C[C@H]1CN([C@@H](C)CO)C(=O)Cc2cc(NC(=O)Nc3cccc4ccccc34)ccc2O[C@H]1CN(C)CC1CC1
COc1ccc(CN(C)C[C@H]2Oc3ccc(NC(=O)Cn4cnnn4)cc3CC(=O)N([C@@H](C)CO)C[C@@H]2C)cc1
COc1ccc2nc(SCC(=O)Nc3ccc(I)cc3)[nH]c2c1
C[C@H]1CN([C@@H](C)CO)C(=O)c2cc(NC(=O)Nc3ccc4c(c3)OCO4)ccc2O[C@@H]1CN(C)CC1CCCCC1
C[C@H]1CCCCO[C@@H](CN(C)C(=O)C2CCCCC2)[C@@H](C)CN([C@@H](C)CO)C(=O)c2cc(NS(=O)(=O)c3cccs3)ccc2O1
CC(C)NC(=O)N(C)C[C@@H]1OCCCC[C@@H](C)Oc2ccc(NC(=O)Cc3ccccc3)cc2C(=O)N([C@H](C)CO)C[C@H]1C
